# Results: PubChem BioAssay (NCATS)
# Where “and” joins values, the source holds several entries; their conditions need not be identical. Equal values may be shown once. A number with no mark means an inactive call. Inconclusive results are not listed. Calls of active or inactive are those of the source. Unless noted, the call rests on the fitted dose curve; in most records, active means well fitted curve in the direction sought with a large enough effect; inconclusive means small, poorly fitted or top-dose-only effect, or another doubt; inactive means no such curve, though single readings can be large; an effect the other way counts as inactive or inconclusive.
# Experiments:
# [1] = qHTS assay for small molecule agonists of the antioxidant response element (ARE) signaling pathway (AID 651741; active means well fitted activation curve with a large enough effect in the signal ratio; the % refers to the signal ratio; further: potency means the concentration at half of the fitted maximal effect; on activation: % of control where 0% means no effect); conditions: HepG2 ARE-bla reporter, beta-lactamase FRET ratio, 16 h; series mostly up to 96 µM
# Method in brief: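 ARE-bla HepG2 cells (beta-lactamase reporter under ARE control) were plated at 2,000 cells/well, preincubated 5 h at 37 C/5% CO2, then treated with DMSO-dissolved compounds for 16 h at 37 C; LiveBLAzer B/G FRET substrate added, fluorescence read after 2 h at room temperature.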
# [2] = qHTS assay for small molecule activators of the p53 signaling pathway (AID 651743; active means well fitted activation curve with a large enough effect in the signal ratio, not every such curve was filed as active; the % refers to the signal ratio; further: potency means the concentration at half of the fitted maximal effect; on activation: % of control where 0% means no effect); conditions: HCT-116 p53RE-bla, beta-lactamase FRET ratio, 16 h; activation: hits give high values
# Method in brief: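 p53RE-bla HCT-116 cells with a stably integrated beta-lactamase reporter under p53 response elements were plated, rested 5 hours at 37 C/5% CO2, then exposed to compounds in DMSO for 16 hours at 37 C. LiveBLAzer B/G FRET substrate was read after 2 hours at room temperature.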
# [3] = qHTS assay for small molecule activators of the nuclear factor-kappa B (NF-kB) signaling pathway (AID 651749; active means well fitted activation curve with a large enough effect in the signal ratio; the % refers to the signal ratio; further: % of control where 0% means no effect); conditions: NF-kB-bla ME-180 cells, beta-lactamase FRET ratio, 16 h; hits give high values
# Method in brief: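 ME-180 cells stably carrying a beta-lactamase reporter under an NF-kB response element were exposed to compound or DMSO vehicle for 16 hr at 37C, 5% CO2. Pathway activation was read by FRET, since reporter expression disrupts FRET.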
# [4] = qHTS assay for environmental chemicals that activate the Aryl hydrocarbon Receptor (AhR) signaling pathway (AID 651777); conditions: 1A2-DRE human hepatoma cells, luciferase, 24 h; hits give high values; further: % of control where 0% means no effect; nearly all actives have a fitted effect of over 15% in size
# Method in brief: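 Human hepatoma 1A2-DRE cells, stably carrying a dioxin response element and CYP1A2 promoter driving luciferase, were exposed to compounds for 24 hr at 37 C and 5% CO2. Luciferase signal was then read after 30 min One-Glo at room temperature.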
# [5] = molecular target: Peroxisome proliferator-activated receptor alpha (Homo sapiens) (UniProt Q07869); test: qHTS assay for small molecule agonists of the peroxisome proliferator-activated receptor alpha (PPARalpha) signaling pathway (AID 651778); conditions: PathHunter PPARalpha complementation, chemiluminescence, 6 h; hits give high values; further: % of control where 0% means no effect
# Method in brief: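 Cells plated at 2,000/well and held overnight at 37 C, 5% CO2, then compound added by pin tool for 6 hr; after PathHunter detection reagent and 60 min at room temperature, chemiluminescence from enzyme complementation was read.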
# [6] = molecular target: Arylsulfatase A (Homo sapiens) (UniProt P15289); test: qHTS screen for enhancers of Arylsulfatase A (ASA1): LOPAC Validation Assay (AID 720538); conditions: ASA enzyme activity, LOPAC qHTS enhancer assay; series mostly up to 57.5 µM
# Method in brief: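 SV40-transformed skin fibroblasts from an MLD patient (ASA-I179S) were treated with compounds for 48h at 37 degree C, then lysed with 0.5mM pNCS final substrate for 14h at room temperature; NaOH stop, fluorescence read (Ex=525 nm; Em=598 nm).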
# [7] = qHTS assay for small molecule disruptors of the mitochondrial membrane potential - 1 hr assay (AID 651754; calls by dose curve; further: on the % scale 0 is the no-effect control and ±100 the full control effect; nearly all actives have a fitted effect of over 35% in size); conditions: series mostly up to 92.2 µM
# Method in brief: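 Steps: seed HepG2 cells and let attach overnight; pin-transfer compound or vehicle; incubate 1 hr at 37C; add Mito-MPS dye for 30 min; read two-channel fluorescence for monomer and aggregate forms.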
# [8] = molecular target: Tumor necrosis factor (Homo sapiens) (UniProt P01375); test: qHTS assay to identify small molecules that stimulate Tumor Necrosis Factor-alpha (TNF-alpha) secretion (AID 651757; active means well fitted curve in the direction sought with a large enough effect in the signal ratio; the % refers to the signal ratio; further: 0% is about no effect); conditions: Human cells, HTRF 665/615 ratio; series mostly up to 92.2 µM
# Method in brief: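 Secreted TNF-alpha from compound-treated THP-1 cells (17 hrs, 37 C) was quantified with a homogeneous time-resolved fluorescence antibody assay.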
# [9] = qHTS assay to identify small molecules that stimulate interleukin-8 (IL-8) secretion (AID 651758; active means well fitted activation curve with a large enough effect in the signal ratio; the % refers to the signal ratio; further: 0% is about no effect); conditions: HTRF ratio (665/615); series mostly up to 92.2 µM
# Method in brief: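 THP-1, 2000 cells/well; cpd 16 h, 37 C; add cryptate + XL665 anti-IL-8 Abs; RT 1-3 h; TR-FRET read.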
# [10] = molecular target: Nuclear receptor ROR-gamma (Homo sapiens) (UniProt P51449); test: qHTS assay for small molecule antagonists of the retinoid-related orphan receptor gamma (ROR-gamma) signaling pathway (AID 651802); conditions: ROR-gamma antagonist cell reporter assay; series mostly up to 92.2 µM; further: nearly all actives have a fitted effect of over 60% in size; further: potency means the concentration at half of the fitted maximal effect
# Method in brief: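 Antagonism is scored as a fall in luminescence from a RORE-luciferase reporter in CHO cells expressing ROR under a TET-inducible promoter, measured 16hr after doxycycline induction in the presence of compound.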
# [11] = molecular target: Ubiquitin carboxyl-terminal hydrolase 2 (Homo sapiens) (UniProt O75604); test: qHTS for Inhibitors of Ubiquitin-specific Protease USP2a Using CHOP2 as the Reporter: K484 Substrate (AID 652173); conditions: USP2 cleavage of DiUb K48 IQF substrate, fluorescence; series mostly up to 57.5 µM;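 further: cleavage of internally quenched K48 di-ubiquitin substrate measured as rising fluorescence over time; nearly all actives have a fitted effect of over 70% in size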
# Method in brief: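 USP2 (dispensed at 5 nM) was pinned with compounds, then DiUb K48 internally quenched fluorescent substrate (dispensed at 100 nM) was added. The buffer was 20 mM Tris pH 8, 2 mM beta-mercaptoethanol and 0.05% CHAPS. Cleavage was read kinetically as rising fluorescence, Ex 525/Em 598.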
# Sequence of Tumor necrosis factor (Homo sapiens) (P01375 whole entry, looked up): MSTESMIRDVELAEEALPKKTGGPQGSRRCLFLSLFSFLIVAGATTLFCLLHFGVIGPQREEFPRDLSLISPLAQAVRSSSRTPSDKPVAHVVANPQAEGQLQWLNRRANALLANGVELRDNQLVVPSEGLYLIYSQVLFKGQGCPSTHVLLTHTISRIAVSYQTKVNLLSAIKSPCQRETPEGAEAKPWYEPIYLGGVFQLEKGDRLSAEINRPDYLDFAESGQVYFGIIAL
# Sequence of Peroxisome proliferator-activated receptor alpha (Homo sapiens) (Q07869 whole entry, looked up): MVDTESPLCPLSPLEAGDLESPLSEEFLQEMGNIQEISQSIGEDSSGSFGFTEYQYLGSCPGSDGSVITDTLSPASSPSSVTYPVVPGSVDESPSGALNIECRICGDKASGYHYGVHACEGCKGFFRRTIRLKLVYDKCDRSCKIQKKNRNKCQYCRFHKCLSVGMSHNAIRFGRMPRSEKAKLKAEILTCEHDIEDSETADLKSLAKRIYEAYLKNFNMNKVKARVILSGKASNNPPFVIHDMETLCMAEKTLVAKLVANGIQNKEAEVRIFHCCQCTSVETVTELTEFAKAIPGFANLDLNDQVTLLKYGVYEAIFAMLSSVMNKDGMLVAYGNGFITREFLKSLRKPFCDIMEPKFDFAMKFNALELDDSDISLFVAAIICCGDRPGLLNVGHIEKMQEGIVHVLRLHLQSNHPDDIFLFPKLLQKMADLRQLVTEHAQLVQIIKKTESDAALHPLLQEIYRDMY
# Sequence of Arylsulfatase A (Homo sapiens) (P15289 whole entry, looked up): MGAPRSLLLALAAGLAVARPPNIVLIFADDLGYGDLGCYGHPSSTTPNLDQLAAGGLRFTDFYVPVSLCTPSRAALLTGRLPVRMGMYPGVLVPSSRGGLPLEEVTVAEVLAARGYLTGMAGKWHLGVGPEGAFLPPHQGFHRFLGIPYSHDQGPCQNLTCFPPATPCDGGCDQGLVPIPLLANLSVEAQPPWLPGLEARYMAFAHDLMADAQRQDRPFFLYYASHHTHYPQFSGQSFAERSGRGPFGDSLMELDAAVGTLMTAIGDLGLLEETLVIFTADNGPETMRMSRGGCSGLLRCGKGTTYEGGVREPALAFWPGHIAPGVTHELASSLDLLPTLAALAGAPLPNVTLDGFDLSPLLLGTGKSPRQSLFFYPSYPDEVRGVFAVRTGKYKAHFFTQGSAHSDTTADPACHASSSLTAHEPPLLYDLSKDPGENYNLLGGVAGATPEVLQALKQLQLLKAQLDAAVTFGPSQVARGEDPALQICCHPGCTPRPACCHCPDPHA
# Sequence of Nuclear receptor ROR-gamma (Homo sapiens) (P51449 whole entry, looked up): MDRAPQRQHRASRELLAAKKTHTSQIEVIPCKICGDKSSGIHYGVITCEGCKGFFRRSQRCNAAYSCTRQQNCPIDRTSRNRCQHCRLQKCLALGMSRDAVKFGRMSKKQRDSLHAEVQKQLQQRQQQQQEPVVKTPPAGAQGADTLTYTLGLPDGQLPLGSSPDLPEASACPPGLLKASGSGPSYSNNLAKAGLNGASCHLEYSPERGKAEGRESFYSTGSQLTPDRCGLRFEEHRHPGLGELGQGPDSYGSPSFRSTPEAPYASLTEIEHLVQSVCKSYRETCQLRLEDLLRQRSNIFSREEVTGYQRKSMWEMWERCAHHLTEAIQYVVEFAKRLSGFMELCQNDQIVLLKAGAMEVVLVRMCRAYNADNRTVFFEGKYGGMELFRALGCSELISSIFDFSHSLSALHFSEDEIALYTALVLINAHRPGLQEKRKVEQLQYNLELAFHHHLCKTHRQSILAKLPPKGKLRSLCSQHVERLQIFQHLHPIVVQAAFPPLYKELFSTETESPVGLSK
# Sequence of Ubiquitin carboxyl-terminal hydrolase 2 (Homo sapiens) (O75604 whole entry, looked up): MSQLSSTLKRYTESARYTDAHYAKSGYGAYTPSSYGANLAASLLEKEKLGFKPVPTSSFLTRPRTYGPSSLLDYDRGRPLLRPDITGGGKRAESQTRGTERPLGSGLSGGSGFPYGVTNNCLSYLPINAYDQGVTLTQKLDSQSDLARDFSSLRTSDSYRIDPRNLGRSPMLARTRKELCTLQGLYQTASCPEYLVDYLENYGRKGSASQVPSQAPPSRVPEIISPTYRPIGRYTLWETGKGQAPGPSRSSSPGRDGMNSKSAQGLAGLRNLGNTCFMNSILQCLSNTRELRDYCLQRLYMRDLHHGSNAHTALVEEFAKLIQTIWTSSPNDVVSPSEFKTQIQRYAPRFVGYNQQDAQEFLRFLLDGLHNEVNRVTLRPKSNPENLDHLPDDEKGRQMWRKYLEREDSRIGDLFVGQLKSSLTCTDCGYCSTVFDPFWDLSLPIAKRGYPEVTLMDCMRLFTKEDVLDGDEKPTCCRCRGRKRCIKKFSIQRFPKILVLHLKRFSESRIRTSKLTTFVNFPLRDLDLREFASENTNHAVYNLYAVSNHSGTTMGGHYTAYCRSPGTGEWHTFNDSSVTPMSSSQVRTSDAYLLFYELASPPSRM
smiles,measurement,setting,value
Nc1nc(N)nc(NC2CC2)n1,Potency,[1],inactive
same,activation,[2],-0.84%
same,activation,[3],-2.39%
same,activation,[4],0.42%
same,max response,[5],-0.264%
O=C(O)c1cc(O)c(O)c(O)c1,Potency,[1],4.22 µM (active)
CCCCCCCCCCCCCCCC(=O)OC(C)C,Potency,[1],54.5 µM (active)
COc1ccc2c(c1OC)C(=O)O[C@H]2[C@@H]1c2cc3c(cc2CCN1C)OCO3,outcome,[6],inactive
NCCCNCCSP(=O)(O)O,outcome,[6],inactive
COC(=O)C(c1ccccc1)C1CCCCN1 (configuration not stated),activation,[2],-1.5% and -3.75%
same,activation,[3],0.137% and 0.745%
same,Potency,[7],inactive
same,outcome,[8],inactive
same,outcome,[9],inactive
same,activation,[4],0.112% and -0.732%
same,max response,[5],-1.82% and 0.192%
same,Potency,[10],inactive
CCOP(=S)(OCC)Oc1ccc2c(C)c(Cl)c(=O)oc2c1,activation,[2],-4.7%
same,max response,[5],-4.26%
C[C@]12CCC(=O)C=C1CC[C@@H]1[C@@H]2CC[C@]2(C)C(=O)CC[C@@H]12,activation,[2],-1.07% and 0.979%
same,Potency,[7],inactive
same,outcome,[8],inactive
same,activation,[4],2.9% and -2.01%
same,max response,[5],-0.773% and -1.33%
same,Potency,[10],33.5 µM (active)
CCC1(C)CC(=O)NC1=O (configuration not stated),outcome,[6],inactive
O=C(O)CCCc1ccc(N(CCCl)CCCl)cc1,Potency,[2],22.4 µM (active) and 35.5 µM (active)
same,activation,[3],0.602% and -1.35%
same,activation,[4],-0.459% and 0.835%
same,max response,[5],0.105% and -1.89%
same,outcome,[6],inactive
C[C@]12CCC(=O)C=C1CC[C@@H]1[C@@H]2CC[C@@]2(C)[C@H]1CC[C@]2(C)O,activation,[2],5.56%
same,outcome,[8],inactive
same,outcome,[9],inactive
same,activation,[4],-0.473%
same,max response,[5],7.27%
same,Potency,[10],16.8 µM (active)
O=C1c2ccccc2C(=O)c2ccccc21,activation,[2],3.87%
same,activation,[3],-2.5%
same,activation,[4],2.59%
same,max response,[5],0.92%
Cn1c(=O)c2[nH]cnc2n(C)c1=O,outcome,[6],inactive
CN=C(NC#N)NCCSCc1nc[nH]c1C,outcome,[6],inactive; inhibitor; fitted 6.3096 uM
CCC1(c2ccc(N)cc2)CCC(=O)NC1=O (configuration not stated),outcome,[6],inactive
O=c1[nH]oc2c1CCNC2,outcome,[6],inactive
CC(NC(C)(C)C)C(=O)c1cccc(Cl)c1 (configuration not stated),outcome,[6],inactive
CCCCC/C=C\C/C=C\C/C=C\C/C=C\CCCC(=O)NCC(=O)O,outcome,[6],inactive
C[C@]1(O)CC[C@H]2[C@@H]3CCC4=CC(=O)CC[C@]4(C)[C@@]3(F)[C@@H](O)C[C@@]21C,activation,[2],-1.51%
same,activation,[3],-0.7%
same,Potency,[7],inactive
same,outcome,[8],inactive
same,outcome,[9],inactive
same,activation,[4],0.165%
same,max response,[5],3%
Cc1cc(NS(=O)(=O)c2ccc(N)cc2)no1,outcome,[11],inactive
COP(=S)(OC)SCN1C(=O)c2ccccc2C1=O,activation,[2],6.79%
same,activation,[3],-2.37%
same,activation,[4],-1.4%
same,max response,[5],-0.635%
CC(C)N(CCC(C(N)=O)(c1ccccc1)c1ccccn1)C(C)C (configuration not stated),outcome,[6],inactive; inhibitor; fitted 0.1901 uM
Nc1ccccc1C(=O)O,activation,[2],-0.0398%
same,activation,[3],1.57%
same,outcome,[8],inactive
same,activation,[4],3.23%
same,max response,[5],0.553%
same,Potency,[10],inactive
CC1(C)C(C=C(Cl)Cl)C1C(=O)OC(C#N)c1cccc(Oc2ccccc2)c1 (configuration not stated),activation,[2],-1.45%
same,activation,[3],1.83%
same,activation,[4],3.99%
same,max response,[5],-4.65%
Oc1ccc(Cl)cc1,activation,[2],-2.59%
same,activation,[3],-0.964%
same,outcome,[8],inactive
same,activation,[4],0.502%
same,max response,[5],0.582%
same,Potency,[10],inactive
C=C(C)[C@H]1CN[C@H](C(=O)O)[C@H]1CC(=O)O,outcome,[6],inactive
